HepG2 tox: qHTS for Inhibitors of TGF-b: Cytotox Counterscreen | HepG2 CAGA-GFP viability, ATP luminescence, 18 h | Potency, µM (doses to about 46.1 µM), for the others: at the top dose activity change, negative = cytotoxicity, usual class: cytotoxic | 410,000 compounds, 0.76% hits; further: potency means the concentration at half of the fitted maximal effect
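HepG2 CAGA-GFP cells (1000/well, DMEM with 1% FBS) received compound, then TGF-beta at 500 pg/mL final, and were incubated 18 hours at 37 degrees C. Viability was read by CellTiter-Glo luminescence. Media-only wells were set as complete cell-killing and DMSO as no toxicity.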
HT1080 IDH1KD tx: qHTS for induction of synthetic lethality in tumor cells producing 2HG: qHTS for the HT-1080-IDH1KD cell line; HT-1080 IDH1 knockdown viability, ATP luminescence, 48 h; Potency, µM (doses to about 46.1 µM), without a hit: top-dose activity, negative = toxicity, hits mostly cytotoxic; 360,000 compounds, 2% hits; AID 686971, 2013;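 further: potency means the concentration at half of the fitted maximal effect; 0% = DMSO wells and -100% = cell-free medium wells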
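Assay cells: HT-1080 with IDH1 knockdown, 750 per well, RPMI/5% FBS. Exposure: 48 h at 37 °C following 2 h pre-incubation. Read: CellTiter-Glo luminescence; fitted concentration-response, curve class assigned.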
IL-1B inflam inh: qHTS for Inhibitors of Inflammasome Signaling: IL-1-beta AlphaLISA Primary Screen; THP-1 LPS/ATP IL-1B secretion, AlphaLISA, 16 h; active compounds read low; activity change, % at 57.5 µM; 360,000 compounds, 4.7% hits; in the data active means activity change below about -50%; inconclusive means mostly about -30% to -49%; further: on the % scale 0 is the no-effect control and ±100 the full control effect
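THP-1 cells pretreated 1 hr with compounds (up to 57.5 uM final), then stimulated with LPS (250 ng/mL final) plus ATP (1.25 mM final); secreted IL-1B measured by AlphaLISA after 16 hr, decreased signal indicating inhibition.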
HT1080-NT tox: qHTS for induction of synthetic lethality in tumor cells producing 2HG: qHTS for the HT-1080-NT fibrosarcoma cell line; HT-1080-NT fibrosarcoma viability, CellTiter-Glo ATP luminescence, 48 h; Potency, µM (highest dose often 46.1 µM), without a hit: top-dose activity, negative = less viability, hits mostly cytotoxic; 360,000 compounds, 1.6% hits;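 further: NT is the 2HG producing partner of a matched IDH1 knockdown line; potency means the concentration at half of the fitted maximal effect; 0% = DMSO-treated cells and -100% = media-only wells without cells; nearly all actives have a fitted effect of over 55% in size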
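Viability of the 2HG-overproducing fibrosarcoma line after 48 hours of compound exposure at 37 degrees C was determined by luminescence with CellTiter-Glo, and concentration-effect curves were then fitted and categorized.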
Giardia kill: Small Molecules that selectively kill Giardia lamblia: qHTS | Giardia lamblia trophozoite viability | activity change, % at 7.66 µM, hits read low | 340,000 compounds, 0.15% hits; in the data active means activity change below about -80%; inconclusive means between about -30% and that limit;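 further: parasites exposed to compound for two days anaerobically before the ATP read; on the % scale 0 is the no-effect control and ±100 the full control effect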
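Killing of trophozoites was scored by loss of ATP luminescence after a 48 hrs anaerobic exposure to compounds at 37 deg C, using 100 cells per well.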
TGFb inhibitor: qHTS for Inhibitors of TGF-b; Potency, µM (series often up to 46.1 µM), without a hit: at the top dose activity, negative = inhibition, hits mostly inhibitors; 410,000 compounds, 1.2% hits; HepG2 CAGA-GFP TGF-b/SMAD3 reporter, GFP fluorescence, 18 h; TGF-beta stimulated, 500 pg/mL final; further: potency means the concentration at half of the fitted maximal effect; on the % scale 0 is the no-effect control and ±100 the full control effect; nearly all actives have a fitted effect of over 65% in size
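Per well, imaged GFP fluorescence of HEPG2 CAGA-GFP cells gives the signal; cells get compound, then TGF-beta (500 pg/mL final), 18 h at 37 degrees C; %Activity versus -TGF-beta and +DMSO controls.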
An asterisk follows results filed as active; ? = inconclusive; . = not tested or not shown; ! = repeats disagree. In the library only some 6.5% were active in any assay of this set; here they are far more common. Unless noted, the call rests on the fitted dose curve; in most records, active means well fitted curve in the direction sought with a large enough effect; inconclusive means small, poorly fitted or top-dose-only effect, or another doubt; inactive means no such curve, though single readings can be large; an effect the other way counts as inactive or inconclusive.

SMILES	HepG2 tox	HT1080 IDH1KD tx	IL-1B inflam inh	HT1080-NT tox	Giardia kill	TGFb inhibitor
COc1cccc(NC(=O)Nc2ccc3nsnc3c2)c1	-33%	3%	-56*	3%	-1	?
CN(C)CCCN(C(=O)c1ccco1)c1nc2ccc(Br)cc2s1	-72%	21µM*	-70*	23µM*	-14	0%
COc1ccc(CN(C)C[C@H]2OCc3cnnn3CCCC(=O)N([C@H](C)CO)C[C@@H]2C)cc1	-3%	1%	11	3%	.	2%
CCOc1ccccc1NC(=O)CSc1nnc(CNC(=O)c2cccs2)o1	-22%	16%	-1	26%	?	-19%
CC(=O)NCCNc1nc2c(S(=O)(=O)c3ccc(C)c(C)c3)nnn2c2ccc(Cl)cc12	-31%	.	.	.	.	-18%
O=C(/C=C/c1ccc(Cl)cc1)N1CCN(c2c(Cl)cccc2[N+](=O)[O-])CC1	4%	-24%	-76*	-29%	1	?
CCOC(=O)c1nnc(-c2cccs2)nc1Oc1ccc(Cl)cc1	6%	4%	-4	-1%	4	3%
CS(=O)(=O)N(CC(=O)N1CCN(c2cccc(Cl)c2)CC1)C1CCCCC1	-2%	-1%	0	-1%	1	-6%
COc1cc(NC(=O)CN2C(=O)C(c3ccccc3)=NC2(C)C)cc(OC)c1	-4%	0%	9	-3%	14	-2%
C#CCSc1n[nH]c(-c2ccco2)n1	0%	3%	31	4%	4	?
COc1cccc(/C=C2\SC(=S)N(CCCC(=O)Nc3ccc(C(=O)O)cc3)C2=O)c1	-18%	-22%	-13	-24%	11	-1%
CS(=O)(=O)N(CC(=O)N1CCN(Cc2ccccc2)CC1)c1cccc(F)c1	4%	11%	10	11%	20	-1%
O=C(NCC1(c2ccccc2)CCCC1)c1ccccc1Br	-31%	-25%	0	2%	-6	0%
CCOC(=O)N/N=C/c1cn(CCCOc2ccccc2)c2ccccc12	14%	-28%	-29	-22%	11	15%
CCOC(=O)c1cc2c(=O)n3ccccc3nc2n(CCOC)c1=NC(=O)C(C)(C)C	7.9µM*	1%	0	6%	15	1%
CNC(=O)CSc1cn(CC(=O)N2CCCCCC2)c2ccccc12	-1%	.	.	.	.	0%
Cc1cc(CSc2nc(C)cc(=O)[nH]2)c2ncccc2c1	-17%	-8%	6	-21%	0	9%
Cc1ccc(-c2csc3ncnc(Sc4nnnn4-c4ccccc4)c23)cc1	-97%	.	.	.	.	6.3µM*
CC1(C(=O)Nc2ccc3c(c2)OCO3)CCN1Cc1ccccc1OC(F)F (stereo unspecified)	2%	0%	-67*	-8%	.	35%
CCn1c(O)c(C2=c3ccccc3=NC2=O)c2cc(Br)ccc21	-8%	9%	-64*	9%	-15	-3%
O=C(Nc1cccnc1)c1cn(-c2ccccc2)nc1-c1cccs1	-23%	0%	-16	0%	-3	-20%
CCN(CC)CCNC(=O)c1ccc(NC(=O)c2ccccc2-c2ccc(C(F)(F)F)cc2)cc1	-51%	18µM*	-67*	23µM*	18	?
CCC1C(=O)C(C)(C)C(=O)OC1c1ccc([N+](=O)[O-])cc1 (stereo unspecified)	-11%	13%	-4	19%	17	-7%
Cc1ccc2nc(SCC(=O)OCc3ccccc3)nc(=O)n2c1	2%	-7%	-56*	-17%	-1	-23%

Assay outcomes deposited in PubChem BioAssay by National Center for Advancing Translational Sciences (NCATS).
